# In PubChem BioAssay AID1159580 (chemical genetic matrix, 2015):
# Where “and” joins values, the source holds several entries; their conditions need not be identical. Equal entries are not always repeated. Hit rate of the full screen: of about 5,500 compounds, about 2,000 (36%) were called active. Not shown: some 18% with an inconclusive outcome. The list shows a part of the results. A number with no mark means an inactive call. Cut-off read from the data, not from the text of the source: active = normalized growth mostly below about 0.91 (no sharp cut-off); inconclusive = no clear call, values can overlap the other calls; inactive = mostly above about 0.92.
# Assay: chemical genetic growth profiling, strain panel (AID 1159580);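 note: tested at 20 µM; growth read once vehicle control cultures reached saturation at 30 °C; 1 = growth at the plate median or of vehicle wells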
# Conditions: S. cerevisiae deletion strains, growth OD
smiles,measurement,setting,value
C=CCc1ccc(O)c(OC)c1,normalized growth,"locus YAL013W, strain DEP1, stronger effect = lower value",0.971
same,normalized growth,"locus YAL021C, strain ccr4, stronger effect = lower value",1.01
same,normalized growth,"locus YAL026C, strain drs2, stronger effect = lower value",1
same,normalized growth,"locus YAL030W, strain snc1, stronger effect = lower value",0.989
same,normalized growth,"locus YBL061C, strain skt5, stronger effect = lower value",0.986
same,normalized growth,"locus YBR009C, strain hhf1, stronger effect = lower value",1.02
same,normalized growth,"locus YBR021W, strain FUR4, stronger effect = lower value",1.05
same,normalized growth,"locus YBR023C, strain chs3, stronger effect = lower value",1
same,normalized growth,"locus YBR171W, strain sec66, stronger effect = lower value",0.994
same,normalized growth,"locus YBR229C, strain ROT2, stronger effect = lower value",0.94
same,normalized growth,"locus YBR231C, strain swc5, stronger effect = lower value",0.907 (active)
same,normalized growth,"locus YBR279W, strain paf1, stronger effect = lower value",0.997
same,normalized growth,"locus YCL011C, strain gbp2, stronger effect = lower value",1.01
same,normalized growth,"locus YCL016C, strain dcc1, stronger effect = lower value",1.01
same,normalized growth,"locus YCL029C, strain bik1, stronger effect = lower value",0.949
same,normalized growth,"locus YCL061C, strain MRC1, stronger effect = lower value",1.01
same,normalized growth,"locus YCL069W, strain vba3, stronger effect = lower value",0.993
same,normalized growth,"locus YCR088W, strain abp1, stronger effect = lower value",0.984
same,normalized growth,"locus YDL005C, strain med2, stronger effect = lower value",1.01
same,normalized growth,"locus YDL035C, strain GPR1, stronger effect = lower value",0.992
same,normalized growth,"locus YDL040C, strain nat1, stronger effect = lower value",0.98
same,normalized growth,"locus YDL074C, strain BRE1, stronger effect = lower value",0.967
same,normalized growth,"locus YDL101C, strain DUN1, stronger effect = lower value",0.961
same,normalized growth,"locus YDL185W, strain tfp1, stronger effect = lower value",0.975
same,normalized growth,"locus YDL192W, strain arf1, stronger effect = lower value",0.896 (active)
same,normalized growth,"locus YDR001C, strain nth1, stronger effect = lower value",0.982
same,normalized growth,"locus YDR069C, strain doa4, stronger effect = lower value",1
same,normalized growth,"locus YDR101C, strain arx1, stronger effect = lower value",0.947
same,normalized growth,"locus YDR137W, strain rgp1, stronger effect = lower value",0.978
same,normalized growth,"locus YDR150W, strain NUM1, stronger effect = lower value",0.938
same,normalized growth,"locus YDR159W, strain sac3, stronger effect = lower value",0.949
same,normalized growth,"locus YDR162C, strain NBP2, stronger effect = lower value",0.967
same,normalized growth,"locus YDR195W, strain ref2",0.925
same,normalized growth,"locus YDR297W, strain sur2, stronger effect = lower value",0.988
same,normalized growth,"locus YDR318W, strain mcm21, stronger effect = lower value",0.925
same,normalized growth,"locus YDR334W, strain swr1, stronger effect = lower value",0.983
same,normalized growth,"locus YDR335W, strain msn5, stronger effect = lower value",0.996
same,normalized growth,"locus YDR388W, stronger effect = lower value",0.944
same,normalized growth,"locus YDR392W, strain spt3, stronger effect = lower value",0.841
same,normalized growth,"locus YDR502C, strain sam2, stronger effect = lower value",0.956
same,normalized growth,"locus YEL003W, strain gim4, stronger effect = lower value",0.994
same,normalized growth,"locus YEL037C, strain rad23, stronger effect = lower value",0.989
same,normalized growth,"locus YEL061C, strain CIN8 (second series), stronger effect = lower value",0.992
same,normalized growth,"locus YEL061C, strain CIN8, stronger effect = lower value",0.923 (active)
same,normalized growth,"locus YER015W, strain faa2, stronger effect = lower value",0.995
same,normalized growth,"locus YER016W, strain bim1, stronger effect = lower value",0.994
same,normalized growth,"locus YER110C, stronger effect = lower value",0.908
same,normalized growth,"locus YER111C, strain swi4, stronger effect = lower value",0.996
same,normalized growth,"locus YER155C, strain BEM2 (second series), stronger effect = lower value",0.789 (active)
same,normalized growth,"locus YER155C, strain BEM2, stronger effect = lower value",0.93
same,normalized growth,"locus YER167W, strain BCK2, stronger effect = lower value",0.911
same,normalized growth,"locus YFR010W, strain ubp6, stronger effect = lower value",0.999
same,normalized growth,"locus YGL078C, strain dbp3, stronger effect = lower value",0.984
same,normalized growth,"locus YGL086W, strain mad1, stronger effect = lower value",0.942
same,normalized growth,"locus YGL167C, strain pmr1, stronger effect = lower value",0.984
same,normalized growth,"locus YGL173C, strain kem1, stronger effect = lower value",1
same,normalized growth,"locus YGL227W, strain vid30, stronger effect = lower value",0.994
same,normalized growth,"locus YGL240W, strain doc1, stronger effect = lower value",0.955
same,normalized growth,"locus YGL248W, strain PDE1, stronger effect = lower value",0.937
same,normalized growth,"locus YGL253W, strain hxk2, stronger effect = lower value",0.994
same,normalized growth,"locus YGR078C, strain PAC10, stronger effect = lower value",0.929
same,normalized growth,"locus YGR135W, strain pre9, stronger effect = lower value",0.926
same,normalized growth,"locus YGR252W, strain gcn5, stronger effect = lower value",1.19
same,normalized growth,"locus YHR013C, strain ard1, stronger effect = lower value",0.997
same,normalized growth,"locus YHR027C, strain rpn1, stronger effect = lower value",1
same,normalized growth,"locus YHR030C, strain SLT2, stronger effect = lower value",0.942 and 0.988
same,normalized growth,"locus YHR079C, strain IRE1 (second series), stronger effect = lower value",0.927
same,normalized growth,"locus YHR079C, strain IRE1, stronger effect = lower value",0.975
same,normalized growth,"locus YHR094C, strain hxt1, stronger effect = lower value",0.939
same,normalized growth,"locus YHR129C, strain ARP1, stronger effect = lower value",0.931
same,normalized growth,"locus YHR142W, strain chs7, stronger effect = lower value",1.01
same,normalized growth,"locus YHR200W, strain rpn10, stronger effect = lower value",0.937
same,normalized growth,"locus YIL066C, strain RNR3, stronger effect = lower value",0.921
same,normalized growth,"locus YIL073C, strain SPO22, stronger effect = lower value",0.947
same,normalized growth,"locus YIL125W, strain kgd1, stronger effect = lower value",0.942
same,normalized growth,"locus YIR030C, strain dcg1, stronger effect = lower value",0.929
same,normalized growth,"locus YJL092W, strain hpr5, stronger effect = lower value",0.987
same,normalized growth,"locus YJL095W, strain BCK1 (second series), stronger effect = lower value",0.992
same,normalized growth,"locus YJL095W, strain BCK1, stronger effect = lower value",0.937 and 0.962
same,normalized growth,"locus YJL115W, strain asf1, stronger effect = lower value",0.982
same,normalized growth,"locus YJL129C, strain trk1, stronger effect = lower value",0.979
same,normalized growth,"locus YJL134W, strain LCB3, stronger effect = lower value",0.937
same,normalized growth,"locus YJL154C, strain vps35, stronger effect = lower value",0.996
same,normalized growth,"locus YJL164C, strain tpk1, stronger effect = lower value",1.02
same,normalized growth,"locus YJL166W, strain qcr8, stronger effect = lower value",1.03
same,normalized growth,"locus YJL168C, strain set2, stronger effect = lower value",0.929 (active)
same,normalized growth,"locus YJL187C, strain SWE1 (second series), stronger effect = lower value",0.978
